Experimental findings from PubChem BioAssay AID1224865 (Sanford-Burnham Center for Chemical Genomics, 2016) are described below.

SMILES strings stand for the structures. The campaign covered roughly 360,000 compounds. About 1,100 (0.31%) were called active. No stated cut-off is given here; in the data, active means activity change above about 30% (passing the limit was not always enough); inactive means the rest. Many of the other results were omitted from the sample, so actives are more common in it than they were.

Chain of Hepatocyte nuclear factor 4-alpha (Homo sapiens) (P41235 whole entry, looked up): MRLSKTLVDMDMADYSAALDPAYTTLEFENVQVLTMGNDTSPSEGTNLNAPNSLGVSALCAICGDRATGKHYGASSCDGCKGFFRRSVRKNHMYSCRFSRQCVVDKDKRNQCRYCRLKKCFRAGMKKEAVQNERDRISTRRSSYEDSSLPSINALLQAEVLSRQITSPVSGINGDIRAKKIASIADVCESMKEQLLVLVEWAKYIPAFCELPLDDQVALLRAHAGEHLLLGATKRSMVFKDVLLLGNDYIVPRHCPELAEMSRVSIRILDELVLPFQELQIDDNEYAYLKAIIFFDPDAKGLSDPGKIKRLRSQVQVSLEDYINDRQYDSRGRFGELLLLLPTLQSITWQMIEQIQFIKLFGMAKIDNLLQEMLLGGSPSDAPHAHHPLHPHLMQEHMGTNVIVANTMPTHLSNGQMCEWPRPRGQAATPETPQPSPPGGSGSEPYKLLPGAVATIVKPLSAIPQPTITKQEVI

This assay addresses Hepatocyte nuclear factor 4-alpha (Homo sapiens) (UniProt P41235). Description: HNF4-alpha DNA association modulation – biochemical, fluorescence polarization, FITC-DNA, primary screen (AID 1224865). The following applies: HNF4a-FITC DNA binding, 1 h, at 10 µM, active compounds read high. For orientation: In fluorescence polarisation assays a small probe gives low polarisation when free and higher when bound to something large.
Regarding `Cc1ccc(N2C(=O)C(CC(=O)Nc3cccc(F)c3)N(CCc3ccncc3)C2=O)cc1` (stereo not drawn), the activity change is 0.66% (inactive). For the molecule `CC1C(=O)Nc2ccccc2N1C(=O)c1ccc(F)cc1F` (stereo not drawn), the activity change was 2.72% (inactive). For `N#Cc1ccccc1NC(=O)COc1c(Br)cc(Br)c2cccnc12`, the activity change was -0.16% (inactive). To `COc1cc(/C=C(\C#N)c2nc3c(s2)CC(C)CC3)ccc1O` (stereo not drawn) belongs 74% (active); to `Cc1ccc(S(=O)(=O)N2CCC(C)CC2)cc1C(=O)NCc1ccccn1`, 0.82% (inactive); to `CC(C)n1c(O)c(N=Nc2ccccn2)c2ccccc21`, 0.04% (inactive). For the molecule `Cn1c2ccccc2c2cc(/C=C(\NC(=O)c3ccccc3)C(=O)NCC(=O)O)ccc21`, the activity change was 43.6% (active). To `COC(=O)c1c(C)oc(C)c1S(=O)(=O)Nc1ccc(C(C)C)cc1` belongs -0.92% (inactive); to `O=C(COC(=O)c1ccc(F)c(S(=O)(=O)N2CCOCC2)c1)NCc1ccc2c(c1)OCO2`, 2.9% (inactive); to `COc1ccc(C2COC(=O)C2=N)c(NC(=O)c2ccccc2)c1` (stereo not drawn), -5.12% (inactive). To `COc1cccc(OC)c1C(=O)Nc1ccc(Cc2ccncc2)cc1` belongs 41.2% (active); to `CN1C(=O)C(CC(N)=O)N(NC(=O)c2ccc(Cl)cc2)C1=S` (stereo not drawn), -1.5% (inactive). The value for `C#CCOCCOCCOCCNc1nc(N2CCN(C(=O)[C@H](CO)n3cc([C@@H](N)C(C)C)nn3)CC2)nc(N2CCN(C(=O)[C@H](CCC(=O)O)n3cc([C@@H](N)[C@H](C)CC)nn3)CC2)n1` was -0.8% (inactive). For the molecule `O=C(COC(=O)c1ccc(F)cc1F)Nc1ncccn1`, the activity change was 38.7% (active). As for `Cc1cc(NC(=O)CSc2nc(=O)cc(N)n2-c2ccc(F)cc2)no1`, the activity change was -1.93% (inactive).

Consider `CC(C)c1ccc2oc(=O)cc(CN3CCN(Cc4ccccc4)CC3)c2c1`, for which the activity change is 2.71% (inactive). As for `COc1ccc(-c2cc(C(F)(F)F)nc(S(C)(=O)=O)n2)cc1OC`, the activity change was -0.66% (inactive).

On to `C=CCn1c(SCC(=O)NC23CC4CC(CC(C4)C2)C3)nc(O)cc1=O`, for which the activity change was 2.14% (inactive). For the molecule `COC(=O)/C(C#N)=C/c1occc1C`, the activity change is -1.39% (inactive). `C=CCn1c(SCc2cccc(F)c2)nc2cc(C(=O)N3CCC(C(N)=O)CC3)ccc2c1=O`: the activity change was 2.05% (inactive).

Turning to `COc1ccccc1CNC(=O)c1ccc(N(C)S(=O)(=O)c2ccc(C)cc2)cc1`, the activity change was 0.49% (inactive). The value for `O=C1Nc2cc(C(=O)N3CCN(c4ccc(F)cc4)CC3)ccc2NC1CSCc1cccc(F)c1` (stereo not drawn) was 102% (active); that for `Cc1ccc2[nH]c(=O)c(CN(CCCN(C)C)C(=O)Nc3cccc(Cl)c3)cc2c1` was 4.9% (inactive). To `O=C1CCC(C(=O)N2CCCCO2)CN1Cc1cccc(C(F)(F)F)c1` (stereo not drawn) belongs 1.26% (inactive); to `Cc1nc(SCC(=O)N2CCc3ccccc3C2)c2c(C)c(C)sc2n1`, -0.31% (inactive). On to `O=C(O)c1ccc(N=NN2CCOCC2)cc1`, for which the activity change is 1.22% (inactive). Turning to `COc1ccc(-c2ccc(C(=O)NCCN3CCOCC3)c3occc23)c(C)c1`, the activity change was -3.94% (inactive). As to `O=C(CCN1C(=O)/C(=C/c2cccs2)SC1=S)NNC(=O)c1cccc(O)c1`, the activity change was 42.1% (active).

Consider `c1ccc2cc3[nH]c(CN4CCCCC4)nc3cc2c1`, for which the activity change was 33.4% (active). The value for `CCCC(O)(CCC)C(=O)NN(C(=O)CCl)c1cccc(C)c1` was 0.04% (inactive); that for `CCCCCCCNc1nc(Cl)nc(NCCO)n1` was 1.28% (inactive); that for `COc1ccccc1N1CCN(C(=O)C(=O)N/N=C/c2ccccc2F)CC1` was -1.71% (inactive). To `COCCCn1c(=O)/c(=C/c2ccccc2OC(C)C)s/c1=C(\C#N)C(=O)Nc1ccc(C(=O)O)cc1` belongs 21.5% (inactive). To `O=c1cc(CN2CCCCCCC2)c2c(ccc3ccccc32)o1` belongs -1.79% (inactive).

Take `O=C(O)c1ccc(NN=CC2=C(N3CCOCC3)/C(=C/c3ccccc3)CC2)cc1`: the activity change was 41.5% (active). To `O=C(Cn1[nH]c(=O)c2ccccc2c1=O)Nc1cccc(-c2nnc3n2CCCCC3)c1` belongs 1.84% (inactive). To `COc1cccc(/C=C/C(=O)OCC(=O)N2CCCc3ccccc32)c1` belongs -0.26% (inactive); to `Cc1cc(NC(=O)CSc2nnnn2-c2ccc(F)cc2)no1`, 2.72% (inactive); to `COc1ccc(CNC(=O)CN(Cc2ccc(Cl)cc2)S(C)(=O)=O)cc1`, 1.96% (inactive). The value for `O=C(CCc1nnc2ccc(NCCCN3CCCC3=O)nn12)NCc1ccccc1Cl` was 1.08% (inactive); that for `Cc1ccc(-c2cnc(C(O)c3cc(Cl)cc(Cl)c3)[nH]2)cc1` (stereo not drawn) was 2.03% (inactive); that for `COc1ccccc1C(=O)N1CCN=C1SCc1cccnc1` was 2.47% (inactive). For the molecule `O=C(Nc1ccncc1)c1cc(-c2ccccn2)nc2ccc(Br)cc12`, the activity change was 43.9% (active). In the case of `Cc1ccn2c(c1)nc(=O)c1cc(S(=O)(=O)N3CCC(C)CC3)ccc12`, the activity change was 4.48% (inactive). Take `Cc1ccc(Cl)cc1NC(=S)N(CCN(C)C)Cc1cccs1`: the activity change is -2.05% (inactive). Turning to `CC(O)c1nc2ccccc2n1Cc1ccc([N+](=O)[O-])cc1` (stereo not drawn), the activity change is -3.67% (inactive). To `CCc1ccc2oc(-c3ccc(N)cc3)nc2c1` belongs 71.8% (active); to `Cc1cc(C(=O)CC#N)c(C)n1-c1c(C)n(C)n(-c2ccccc2)c1=O`, 11.5% (inactive). Consider `CCc1nnc(NC(=O)c2ccco2)s1`, for which the activity change was 0.04% (inactive). Consider `N[C@@H](Cc1ccccc1)C(=O)N1CCOCC1`, for which the activity change is 2.36% (inactive). For the molecule `CCOC(=O)c1cc(NC(=O)c2ccc(Cl)cc2)c(=O)oc1-c1ccccc1`, the activity change is -0.75% (inactive).

As for `O=C(COC(=O)/C=C/c1ccc(S(=O)(=O)N2CCCCCC2)cc1)NCc1ccccc1Cl`, the activity change is -2.22% (inactive). For the molecule `Cc1cc(C)n2nc(C(=O)Nc3cccc(S(=O)(=O)N4CCOCC4)c3)nc2n1`, the activity change is -1.39% (inactive).

In the case of `Cc1c(N=Nc2ccc(N(C)C)cc2)c(=O)n(-c2ccccc2)n1C`, the activity change is 35.5% (active). The value for `Cc1nc2ccccc2n1CC(O)c1ccccc1` (stereo not drawn) was -4.17% (inactive); that for `CC(NC(=O)C(C)(C)C)C(c1cccs1)N1CCN(Cc2ccccc2)CC1` (stereo not drawn) was -1.5% (inactive).

For the molecule `CCn1nnc(NC(=O)c2c(OC)cccc2OC)n1`, the activity change is 0.86% (inactive). Consider `O=C(COC(=O)/C=C/c1cccc(Cl)c1)NCCc1ccccc1`, for which the activity change was 1.96% (inactive).
